Compound activity from PubChem.
ssDAF-12 act: activators of S. stercoralis DAF-12 nuclear receptor; HEK293 ssDAF-12/GRIP1 lit1-tk-luc reporter, luminescence; % of 3 µM dafachronic acid response; activation, % at 6.8 µM; 370,000 compounds, 1% hits;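 active means activation above the mean over all tested compounds plus 3 SD, cut at about 0.9% in these data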;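 further: 0% = DMSO-only wells and 100% = 3 µM delta7-dafachronic acid wells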
hcDAF-12 act: activators of H. contortus DAF-12 nuclear receptor; HEK293 hcDAF-12 lit1-tk-luc reporter, luminescence; 0% DMSO, 100% Δ7-dafachronic acid; activation, % at 6.8 µM; 370,000 compounds, 1.4% hits;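 active means activation above the mean of all tested compounds plus 3 SD, cut at about 5.5% in these data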;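 further: 100% = response to 3 µM Δ7-dafachronic acid high control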
hgDAF12 agonist: hgDAF-12 agonism, primary luciferase screen; HEK293 GAL4-hgDAF12 UAS-luciferase reporter, agonist luminescence; normalized to butyrate control; activation, % at 6.8 µM; AID 687014; 370,000 compounds, 1.8% hits;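 active means activation above a cutoff set at the mean of all screened compounds plus 3 SD, cut at about 10% in these data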;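 further: 0% = DMSO wells and 100% = sodium butyrate wells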
DAX1 inh-1: NR0B1 (DAX1) inhibition; P51843; HEK293 Gal4-DAX1 luciferase reporter, luminescence; inhibition, % at 6.75 µM; 340,000 compounds, 0.99% hits; AID 504766;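 active means inhibition above the mean over all tested compounds plus 3 SD, cut at about 4.2% in these data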;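 further: 0% = DAX1-transfected cells with DMSO and 100% = empty-vector control cells with DMSO; inhibition shows as a rise in luminescence from relieved DAX1 repression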
DAX1 inh-2: blocks DAX1 repression of SF-1 activated StAR promoter. HEK293T StAR-luciferase reporter, SF-1/DAX-1 repression relief. inhibition, % at 6.8 µM. 370,000 compounds, 1.1% hits. AID 652010;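 active means inhibition above the mean over all tested compounds plus 3 SD, cut at about 3.6% in these data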;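 further: 0% = DAX-1 cells with DMSO and 100% = cells lacking DAX-1 with DMSO; higher inhibition means more luminescence from relief of DAX-1 repression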
LXRb hcDAF ctr: activates human LXR-beta, counter-screen for hcDAF-12 agonists | 3,400 tested, under 10 active | HEK293 Gal4-LXR tk-luc reporter, luminescence, 24 h; normalized: DMSO 0%, positive control 100% | shares compounds with hcDAF-12 act | activation, % at 6.8 µM;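 active means mean percent activation of the reporter above a cutoff set as the average over tested compounds plus their standard deviation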
Target sequence (P55055 whole entry, looked up, the tested form may be a part): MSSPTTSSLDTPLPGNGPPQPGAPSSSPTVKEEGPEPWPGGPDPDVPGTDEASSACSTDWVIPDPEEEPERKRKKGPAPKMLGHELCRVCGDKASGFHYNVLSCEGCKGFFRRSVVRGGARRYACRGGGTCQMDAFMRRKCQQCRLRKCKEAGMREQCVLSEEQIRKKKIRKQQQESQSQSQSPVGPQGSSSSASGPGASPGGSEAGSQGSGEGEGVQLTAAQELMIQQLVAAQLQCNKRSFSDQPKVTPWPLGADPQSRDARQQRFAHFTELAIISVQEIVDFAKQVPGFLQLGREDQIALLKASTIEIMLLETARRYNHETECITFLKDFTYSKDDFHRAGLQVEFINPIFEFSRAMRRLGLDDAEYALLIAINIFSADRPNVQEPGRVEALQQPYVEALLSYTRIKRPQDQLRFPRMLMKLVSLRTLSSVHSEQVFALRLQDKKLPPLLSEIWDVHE
hcDAF12 ag: hcDAF-12 agonism, confirmation assay | shares compounds with hcDAF-12 act | HEK293 hcDAF-12 lit1-tk-luc reporter, luminescence; % of Δ7-dafachronic acid response | activation, % at 6.8 µM | 3,400 compounds, 61% hits;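 active means mean activation across triplicate tests above the threshold derived from the earlier primary screen, cut at about 5.5% in these data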;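 further: 0% = DMSO only wells and 100% = 3 µM Δ7-dafachronic acid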
Numbers without * were called inactive; / = no result shown. Sampled rows, rich in hits. Any-hit rate of the full collection: about 4.1%.

SMILES	ssDAF-12 act	hcDAF-12 act	hgDAF12 agonist	DAX1 inh-1	DAX1 inh-2	LXRb hcDAF ctr	hcDAF12 ag
O=C(OCc1nc2ccccc2s1)C1CCN(C2=NS(=O)(=O)c3ccccc32)CC1	1.4*	9.7*	5.2	2.0	1.6	0.6	9.6*
CC1CCC2(CCC(=O)N2CCCOC(=O)Nc2cccc(C(F)(F)F)c2)CC1 (stereo unspecified)	-1.6	1.4	0.3	/	0.1	/	/
N#CC1=C(N)SC(N)=C(C#N)C1c1ccnc2ccccc12	-0.2	2.9	-0.9	-0.1	0.2	/	/
COc1ccc(NC(=O)N(C)[C@H]2C[C@H]3c4[nH]c5c(-c6cccc(C)c6)cccc5c4CCN3C(=O)[C@H]2[C@H](C)O)cc1	-1.4	-4.0	-1.9	/	-1.3	/	/
CC(C)(C)NC(=O)C[C@H]1C[C@H](C(=O)N2CCOCC2)[C@@]2(CCC3CCCC3)c3[nH]c4cc(-c5ccco5)ccc4c3CCN2C1=O	/	/	/	-1.1	/	/	/
CCN(CC)CCn1nc2c3c(cccc3c1=O)-c1ccccc1-2	22.6*	11.4*	-6.5	-2.3	-2.9	0.4	9.5*
CCn1c(=NC(=O)c2ccco2)sc2cccc(F)c21	0.8	11.9*	12.6*	1.6	2.3	0.6	8.4*
C=CC[C@@H](CC(=O)N(CCO)Cc1ccccc1)C(=O)N[C@H](COC(=O)[C@@H](CC=C)Cc1ccc(F)cc1)c1ccccc1	-1.4	7.6*	0.5	-0.4	-0.9	-0.3	0.6
CCOC(=O)c1cc2ccc3ccccc3c2s1	1.3*	7.2*	10.8*	2.8	2.0	1.1	11.4*
Fc1ccccc1-c1nc(-c2ccc(Br)o2)no1	2.3*	16.9*	20.9*	2.0	2.5	1.9	16.6*
COc1ccc([N+](=O)[O-])cc1C1NN=C(c2ccccc2O)S1 (stereo unspecified)	0.6	6.9*	5.9	0.2	0.5	-0.2	4.5
O=C(Nc1cc2c(ccc3ccccc32)oc1=O)C1CCCCC1	0.2	7.3*	-1.1	-0.5	0.1	-0.2	1.4
O=C(CS(=O)(=O)c1ccccc1)Nc1nc2ccccc2s1	0.4	7.1*	4.7	0.7	0.0	0.1	3.5
COc1cccc(NC(=O)COC(=O)c2ccccc2F)c1	-1.6	-2.2	-1.4	-1.1	1.0	/	/
COc1ccc(S[C@]2(C(=O)N3CCN(c4ncccn4)CC3)CC(=O)N(C(=O)CCc3ccccc3)[C@@H]2c2ccc(OC)cc2)cc1	-0.7	3.4	0.5	/	-0.5	/	/
CCCCOCCCNC(=O)C[C@H]1C[C@@]2(C(=O)OC)C(=C[C@H](C(C)(C)C)O[C@@H]2C)N(Cc2ccc3c(c2)OCO3)C1=O	-1.1	-1.3	0.7	/	-1.2	/	/
O=C(CSc1nc2ccsc2c(=O)n1CC1CCC(C(=O)O)CC1)c1ccc(Cl)cc1 (stereo unspecified)	-1.3	-1.7	-1.9	-0.3	0.5	/	/
Nc1ccc2oc(-c3cccc(Br)c3)nc2c1	/	/	/	0.6	/	/	/
O=C(O)c1ccc(N2CCCCC2)cc1	-1.8	-0.7	-0.2	1.7	-0.1	/	/
O=C1C(c2ccnc3ccccc23)=C(O)c2ccccc21	3.3*	26.2*	16.0*	1.3	3.5	1.8	19.7*
O=S(=O)(c1ccc(F)cc1)N1CCN(CCc2ccccc2)CC1	-0.9	6.8*	-2.6	-0.5	0.1	-0.4	-0.8
O=C(Nc1ccc(Br)cc1)Nc1ccccc1Cl	-0.3	7.7*	9.4	-1.3	-0.1	0.5	4.0
O=C(OC12CCCN(C1)/C(=C/c1ccccc1)C2)c1ccc(F)cc1 (stereo unspecified)	-0.7	5.1	0.6	/	0.9	/	/
COc1cc(/C=C/c2ccc3cccc(O)c3n2)cc(OC)c1OC	-1.9	-4.7	-9.3	-3.4	-1.2	/	/
CCOC(=O)N1N=C(c2ccc(OC)cc2)CC1(O)C(F)(F)F (stereo unspecified)	1.8*	7.9*	9.2	0.7	4.1*	1.2	6.4*
CCCN(CCC)CCNC(=O)c1cc2c(-c3ccc(Cl)cc3)nn(C)c2s1	0.4	10.6*	6.0	0.9	1.4	-0.1	12.7*
Cc1ccc(S(=O)(=O)CCC(=O)N2CCc3ccccc32)cc1	0.7	6.8*	2.3	-0.2	0.8	-0.2	4.4
